In PubChem BioAssay (NCI):
The panel holds about 79,000 compounds, 15% with a hit somewhere; the sample as a whole holds those more often. Unmarked numbers belong to inactive results. The source made the active and inactive calls. Rule as the data show it: active = growth inhibition above about 70%; inactive = the rest.

Experiments:
[1] = NCI Yeast Anticancer Drug Screen. Data for the rad50 strain (AID 155);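 also: 0% = growth of vehicle-only cultures of the same strain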; conditions: S. cerevisiae rad50 strain growth inhibition, stronger effect = higher value
In short: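 Compounds were tested on a yeast strain with an engineered DNA damage repair alteration; the reported value is growth inhibition normalised to vehicle treatment.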

[2] = NCI Yeast Anticancer Drug Screen. Data for the mec2-1 strain (AID 157); conditions: S. cerevisiae mec2-1 strain, stronger effect = higher value
In short: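 Mutant yeast (mec2-1) grown with compound; growth inhibition relative to vehicle control reported.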

[3] = NCI Yeast Anticancer Drug Screen. Data for the sgs1 mgt1 strain (AID 161);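 also: 0% = growth of cultures given vehicle only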; conditions: S. cerevisiae sgs1 mgt1 strain, stronger effect = higher value
In short: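 Growth of a repair-deficient yeast mutant was monitored after compound treatment and expressed as inhibition relative to vehicle-treated cultures.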

[4] = NCI Yeast Anticancer Drug Screen. Data for the cln2 rad14 strain (AID 165);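 also: 0% = growth equal to vehicle treated cultures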; conditions: S. cerevisiae cln2 rad14 strain, stronger effect = higher value
In short: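 Readout is yeast growth inhibition versus vehicle-treated controls, using a strain with cln2 and rad14 alterations exposed to compound.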

[5] = NCI Yeast Anticancer Drug Screen. Data for the bub3 strain (AID 167); conditions: S. cerevisiae bub3 mutant strain, stronger effect = higher value
In short: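 Growth of a checkpoint-deficient yeast mutant is measured after compound exposure. Values represent inhibition relative to vehicle.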

[6] = NCI Yeast Anticancer Drug Screen. Data for the mlh1 rad18 strain (AID 175); conditions: S. cerevisiae mlh1 rad18 strain growth inhibition, stronger effect = higher value
In short: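 Genetically defined yeast (DNA repair-deficient) exposed to compounds; growth inhibition determined relative to vehicle.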

[7] = at 5.0 µM (retest, dose inferred, filed as 0.5)
[8] = at 50.0 µM (retest, dose inferred, filed as 5.0)

Structure (SMILES) | growth inhibition [1, 7] [%] | growth inhibition [1, 8] | growth inhibition ([1]; at 50.0 µM) | growth inhibition [2, 7] [%] | growth inhibition [2, 8] | growth inhibition ([2]; at 50.0 µM) | growth inhibition [3, 7] | growth inhibition [3, 8] | growth inhibition ([3]; at 50.0 µM) | growth inhibition [4, 7] [%] | growth inhibition [4, 8] | growth inhibition ([4]; at 50.0 µM) | growth inhibition [5, 7] | growth inhibition [5, 8] | growth inhibition ([5]; at 50.0 µM) | growth inhibition [6, 7] | growth inhibition [6, 8] | growth inhibition ([6]; at 50.0 µM)
COc1ccc(C(=O)C(c2ccc(OC)cc2)C2(O)C(=O)Nc3c(C)cc(Cl)cc32)cc1 (configuration not stated) | 21 | 21% | -25.1% | -15 | -15% | 89% (active) | -9% | -9% | 87.8% (active) | 3 | 3% | 69.7% | -3% | -3% | 89.8% (active) | -2% | -2% | 38.7%
C#CC(CC(C)C)(CC(C)C)OC(=O)Nc1ccccc1 | 5 | 95% (active) | 97.9% (active) | 1 | 97% (active) | 97.3% (active) | 4% | 98% (active) | 98.1% (active) | 3 | 96% (active) | 97.7% (active) | 3% | 94% (active) | 97.5% (active) | -6% | 95% (active) | 97.3% (active)
Nc1ccc(Oc2ccc(-c3ccccc3)cc2)c(Cl)c1 | 61 | 97% (active) | 97.8% (active) | 61 | 98% (active) | 98.3% (active) | 72% (active) | 98% (active) | 98% (active) | 35 | 97% (active) | 96.3% (active) | 78% (active) | 97% (active) | 98% (active) | 89% (active) | 97% (active) | 97.7% (active)
Cc1nc(-c2cccc(Cl)c2)oc1-c1ccccc1 | 2 | 78% (active) | 28.4% | 8 | 78% (active) | 27.8% | 17% | 85% (active) | 40.2% | 1 | 80% (active) | 53.4% | -3% | 76% (active) | 47.8% | 4% | 76% (active) | 58.5%
CN(C)CC(O)c1cc(-c2ccc(Cl)c(Cl)c2)nc2c(Cl)cc(Cl)cc12 (configuration not stated) | 3 | 98% (active) | 97.8% (active) | -3 | 99% (active) | 98.5% (active) | -9% | 99% (active) | 98.5% (active) | -4 | 97% (active) | 98.2% (active) | 0% | 75% (active) | 98.3% (active) | 1% | 98% (active) | 98% (active)
CCCCCOCC(=O)OC | -1 | 13% | -1.9% | 0 | 5% | -11.6% | -1% | 5% | -16.2% | 2 | 0% | 44.2% | 0% | 7% | -1.3% | 2% | 7% | -15.1%
O=C(O)c1cc(Br)ccc1OCc1ccc(Cl)cc1 | -1 | 28% | 43.9% | -1 | 19% | 51.2% | -7% | 5% | 58% | -13 | 27% | 79.4% (active) | -8% | 9% | -2.25% | -8% | 12% | 52.9%
Cc1cc(N/N=C/c2ccc([N+](=O)[O-])o2)c2cc3c(cc2n1)OCO3 | 23 | 99% (active) | 96.7% (active) | 16 | 100% (active) | 92.3% (active) | 33% | 99% (active) | 97.5% (active) | 4 | 99% (active) | 92.7% (active) | 8% | 99% (active) | 90.5% (active) | 23% | 99% (active) | 95.3% (active)
CCOC(=O)c1cc(C)ccc1-c1ccc(C)cc1C(=O)OCC | 1 | 29% | 57.6% | -10 | 8% | 67.8% | 1% | 68% | 77% (active) | -1 | 17% | 3.55% | 6% | 46% | 86.8% (active) | 2% | 28% | 75.5% (active)
COc1ccc2c(c1)[n+]([O-])c(S(=O)(=O)c1ccc(C)cc1)c(N)[n+]2[O-] | 4 | 80% (active) | 99.2% (active) | 18 | 80% (active) | 98.8% (active) | 35% | 96% (active) | 96% (active) | 16 | 66% | 99% (active) | 50% | 96% (active) | 99% (active) | 36% | 95% (active) | 99% (active)
CCOC(=O)c1c(Br)c(-c2ccc(Br)cc2)c(Br)n1C | -6 | 1% | 7.95% | -7 | -29% | -16.1% | -11% | -1% | -6.25% | 29 | -25% | 24.1% | -11% | -15% | -7% | -8% | -12% | -10.6%
CCOC(=O)/C(Cl)=C(\C)Nc1nc2c(ccc3ccccc32)s1 | 22 | 20% | 8.8% | 1 | 66% | 26.6% | -8% | 31% | -0.75% | 15 | 71% (active) | 97.3% (active) | -4% | 94% (active) | 94.9% (active) | 0% | 21% | 0.6%
CCOC(=O)C1=C(c2ccccc2)c2ccccc2OC1C(=O)O (configuration not stated) | 8 | 38% | 26.5% | 22 | 60% | 14.8% | 16% | 64% | 19.5% | 2 | 38% | 59.9% | 16% | 29% | 32.5% | 34% | 78% (active) | 55.8%
COc1ccc2oc(-c3ccc(OC)c(OC)c3OC)cc(=O)c2c1 | -34 | -26% | 15.7% | -47 | -12% | 22% | -11% | 50% | 70% (active) | -14 | 9% | -4.55% | -15% | 48% | 51.2% | -39% | -7% | 4.8%
OC1(c2ccccc2)CCC2CCCCC2C1 (configuration not stated) | 3 | 32% | 94.4% (active) | -4 | 52% | 96.5% (active) | 2% | 69% | 90.5% (active) | -10 | 8% | 89.5% (active) | 4% | 49% | 88.5% (active) | -14% | 63% | 81.2% (active)
NC(=O)CCSC(=S)N1CCOCC1 | -2 | -16% | -8.55% | -5 | -2% | -16.6% | -3% | 4% | -8.35% | 4 | -2% | 29.1% | 39% | -5% | -1.85% | 1% | 2% | -17.4%
Cc1ccc(SSCCCCS(=O)O)cc1 | -2 | 33% | 65.7% | 4 | 85% (active) | 62.2% | 5% | 91% (active) | 82.8% (active) | -5 | 64% | 84.9% (active) | 13% | 88% (active) | 80.3% (active) | 1% | 80% (active) | 91.8% (active)
CC(=O)C(C(=O)CCSCCO)C(SCCO)c1ccc(Cl)c(Cl)c1 (configuration not stated) | -1 | 64% | 59.4% | -3 | 63% | 79% (active) | -1% | 81% (active) | 71.8% (active) | -4 | 55% | 40.1% | -6% | 70% (active) | 62.4% | -3% | 73% (active) | 73.8% (active)
C=C1CC2(C[C@@H](c3ccccc3)O[C@@H](c3ccccc3)C2)OC1=O (some centres not stated) | 20 | 97% (active) | 95% (active) | 4 | 98% (active) | 94.6% (active) | 2% | 98% (active) | 94.5% (active) | 35 | 97% (active) | 90.5% (active) | 33% | 98% (active) | 95.2% (active) | 15% | 98% (active) | 92.5% (active)
